The sample as a whole holds a higher share of hits than the screen did.
nsP2pro inh – blocks chikungunya virus nsP2 protease peptide cleavage | Q8JUX6 | FRET peptide cleavage, nsP2pro, fluorescence 1 h | Potency, µM (top dose mostly 24.9 µM), for the others: top-dose activity change, negative = inhibition, most hits filed as inhibitors | actives 1.1% (n = 31,000); calls by dose curve; note: nearly all actives have a fitted effect of over 60% in size
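Recombinant nsP2pro (150 nM) was preincubated with compound 15 min at room temperature in 10 mM Tris-HCl pH 8.0, 0.01% Tween 20. Peptide 2 FRET substrate (2.5 uM) was then added and fluorescence read after 1 h. Seven-point series, up to 25 uM.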
An asterisk follows results filed as active; i = inactive; ! = repeats disagree; [ ] = another dose, or the depositor's remark. % is set by controls: 0 for no effect and ±100 for the full control effect; potency is the fitted concentration of half-maximal effect.

SMILES	nsP2pro inh
CCOc1ccc(C(c2c(O)cc(C)n(Cc3ccco3)c2=O)N2CCN(C)CC2)cc1 (stereo not drawn)	13µM*
Cc1cc2c(s1)Nc1ccccc1N=C2N1CCN(C)CC1	11µM*!
COc1ccnc(NC(=S)N2CCN(c3cc(Cl)cc(Cl)c3)CC2)c1	i
Cc1cc(NC(=O)c2ccc(C)c(Nc3nccc(-c4cccnc4)n3)c2)cc(-n2cnc(C)c2)c1	i
CCc1ccc(-c2cc3n(n2)CCCN(C(=O)CCc2cc(Cl)no2)C3)cc1	10%
C[C@H](CCC(=O)NCC(=O)O)[C@H]1CC[C@H]2[C@@H]3[C@@H](O)C[C@@H]4C[C@H](O)CC[C@]4(C)[C@H]3CC[C@]12C	-19%
COc1cccc(CCC(=O)N2CCCC(CN3CCCC3)CC2)c1 (stereo not drawn)	-9%
CCOC(=O)c1[nH]c2c(c1C)C(=S)CC(c1ccco1)C2 (stereo not drawn)	13µM*
O=C(Nc1cccc(Cl)c1)N1CC(n2cc(COc3ccccc3)nn2)C1	1%
CN(C)c1cccc(-c2nc(N3CCC(C(N)=O)CC3)ncc2F)c1	5%
Cc1cc(C)nc(NC(=S)N2CCN(c3cc(Cl)c(Cl)cc3Cl)CC2)c1	1%
COc1ccc(-n2ncc3c2CC(C)(C)CC3NC(=O)c2cc(C)[nH]n2)cc1 (stereo not drawn)	i
CCOc1ccc(CCNC(=O)c2ccc(N3N=C(C)CC3=O)cc2)cc1OCC	i
CCc1ccc(NC(=O)Cn2c(=O)c3cc(Cl)ccc3n3nncc23)cc1	-15%
Cc1nc(C(=O)N2CC(F)(F)C[C@H]2c2nnc(C3CC3)o2)co1	5%
CCOc1ccc(C(=O)Nc2ccc(-c3nnc4n3CCCCC4)cc2)cc1OCC	10µM*
FC1(F)C[C@@H](c2nc(C3CC3)no2)N(Cc2ccco2)C1	-11%
O=C(c1nc2c(o1)CCN(Cc1cccc(F)c1)CC2)N1CCOCC1	2.8µM*
O=C(Nc1cc(-c2ccncc2)nn1-c1ccccc1)c1ccc(Cl)cc1	i
O=C(NCc1ccccc1)c1cc2sccc2n1Cc1ccc(F)cc1	7%
COc1ccc(Nc2ccc3c(n2)CN(Cc2ccccc2C)C(=O)CO3)cc1	4.5µM*
CCCCN1CCc2nc(N3CCN(C)CC3)ncc2C1	10µM*
O=C(c1ccc(-c2noc(C3CC3)n2)cc1)N1CCC2(CCOCC2)CC1	i
Cc1cc2ncc(C(=O)NCc3ccccc3Cl)cn2n1	-1%[39.2 µM]
COC(=O)[C@@H](N)CS	11µM*
SMILES	nsP2pro inh
Cc1ccc2nc3sc(C(=O)N4CCCCC4)cc3cc2c1	-3%
FC(F)(F)c1ccccc1-c1nc(NCC#Cc2cccnc2)c2ccccc2n1	-2%
C/C=C/c1cc(OC)c2c(c1)[C@@H](C)[C@@H](c1ccc(O)c(OC)c1)O2	11%
C=C1CC/C=C(/CO)C(=O)C[C@@H]2[C@@H]1C[C@@]2(C)COC(C)=O	22%
CNc1oc(-c2ccccc2-c2ccccc2)nc1C#N	1%
Cc1ccc(-c2ccc3c(c2)C=C(C(=O)Nc2ccc(C[N+](C)(C)C4CCOCC4)cc2)CCC3)cc1	235%
CC(=O)Nc1ccc(CN2CC(Oc3ccc4c(c3)OCO4)C2)cc1	2%
COC(=O)c1ccccc1NC(=O)CSc1nc2sc3c(c2c(=O)[nH]1)CCCC3	10µM*
CCC1(C(=O)NCCCN2CCCC2=O)CCCCC(=O)N1 (stereo not drawn)	4%
O=C(NCc1cccc(F)c1)c1nc2c(o1)CCN(CC1CCCC1)CC2	3.5µM*
O=C(NCc1ccc(Cl)cc1)c1ccc2nnc(-c3cc[nH]c3)n2c1	3%
CN(C)Cc1nnc(C2CC(NC(=O)c3cc(-c4cccn4C)n[nH]3)C2)n1C (stereo not drawn)	0.5µM*
CCOc1ccccc1C(=O)NCc1coc(-c2ccc(OC(F)F)c(OC(C)C)c2)n1	-7%
Cc1ccc([C@@H]2CN(c3cc(N4CCC(O)CC4)ncn3)C[C@H]2N(C)C)cc1	-8%
COC(=O)N(C)Cc1cccc(N2CCN(C(=O)OC(C)(C)C)CC2)c1F	2%
CCOC(=O)NNc1ccc(N(CC)CC(C)O)nn1 (stereo not drawn)	11µM*
O=C(c1ccsc1)N1CCC2(CC1)CN(c1ccncn1)CC2CO (stereo not drawn)	i
Cc1c(C(=O)NCC2CCCO2)[nH]c2c1C(=O)CC(c1ccco1)C2 (stereo not drawn)	-22%
Cc1ccccc1C(C(=O)NC1CCCCC1)N(C(=O)Cn1cnc2ccccc21)c1cccc(F)c1 (stereo not drawn)	-3%
CC12CCC(O)CC1=CCC1C2CCC2(C)C(n3cnc4ccccc43)=CCC12 (stereo not drawn)	-7%
C/C(=C(\CCO)SS/C(CCO)=C(\C)N(C=O)Cc1cnc(C)nc1N)N(C=O)Cc1cnc(C)nc1N	11µM*
Clc1ccc(-c2csc(NN=C3CCCC3)n2)cc1	27%
COC(=O)c1ccc([C@H]2c3[nH]c4ccccc4c3C[C@@H](C(=O)OC)N2C(=O)CCl)cc1	-5%
CN(C)c1nc2c(c(N3C[C@@H](CN4CCCC4)[C@@H](CO)C3)n1)CCCC2	-5%
COc1cccc(-c2ccc(-c3nc4ccccc4c(=O)[nH]3)o2)c1	3%
SMILES	nsP2pro inh
Cc1cccc(-n2cnc3cc(C(=O)N4CCCC(C)C4)ccc32)c1 (stereo not drawn)	4%
CCOC(=O)[C@H](CS)NCCN[C@@H](CS)C(=O)OCC	11µM*
O=C(NCCCNC(=O)c1ccc[nH]c1=O)c1cc(-c2ccccc2)on1	1%
O=C(Nc1ccccc1)c1cnc(N2CCCCC2)c2ccccc12	13%
CCOC(=O)c1cnc2ccc(-c3cncc(NS(=O)(=O)c4ccccc4)c3)cn12	0%
O=C(Nc1cc(C(F)(F)F)cc(C(F)(F)F)c1)c1cnc(Cl)nc1C(F)(F)F	-25%
Cc1ccc(OCCn2c(CCNC(=O)c3cccc(F)c3)nc3ccccc32)cc1	i
O=C(Nc1nc2ccccc2s1)c1ccc2c(c1)OCCN(CCC(F)(F)F)C2	i
CNc1oc(-c2cccc3cnccc23)nc1C#N	3%
Cc1c(C(=O)OCC2CCCCC2)[nH]c2c1C(=O)CC(c1ccc(F)cc1)C2 (stereo not drawn)	-24%
C[C@H]1CN(C(=O)CC#N)[C@]12CCN(c1ncnc3[nH]ccc13)C2	-5%
Cc1ncc(CSSCc2cnc(C)c(O)c2CO)c(CO)c1O	-6%
O=C1CCN(Cc2cccc(F)c2)CCCOCCN1	0%
CCCCOc1ccc(C(=O)Nc2ccc(F)cc2F)cc1	-8%
CC(C)CCN1CCC2(COc3ccccc3C(=O)N2)C1 (stereo not drawn)	-3%[39.2 µM]
CC(C)(C)OC(=O)N1CCN(c2ccc(NCc3ccc(-c4cc(C(F)(F)F)cc(C(F)(F)F)c4)o3)cc2)CC1	2%
CN(C)C(=O)N1CCN(C2CCNCC2)C(=O)C1	13µM*
Cc1ccc(-c2cc(C(=O)NCc3ccc(S(C)(=O)=O)cc3)c3ccccc3n2)cc1C	-6%

Source: PubChem
